High-throughput results: PubChem BioAssay, several laboratories
ABCB6 inh 2 – blocks the human ABCB6 transporter | Q9NP58 | K562-ABCB6 porphyrin accumulation, flow cytometry, 1 h; hits give low values | fluorescence ratio to DMSO, % at 10 µM | 0.19% of 360,000 active;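 active = fluorescence ratio to DMSO below 75%, the collection mean minus 3 SD; inconclusive = too few cells collected in the well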;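 also: signal is porphyrin accumulated inside mitochondria; 100% equals median channel fluorescence of DMSO control wells; lower ratio means ABCB6 inhibition with less porphyrin fluorescence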
PHOSPHO1 block – inhibitors of human PHOSPHO1 phosphatase. AID 1565. Q8TCT1. 1.1% of 290,000 active. inhibition, % at 13.3 µM. recombinant PHOSPHO1, absorbance phosphatase assay; in the data active = inhibition above about 60%
eIF4H FP inh – inhibitors of RNA binding by human eIF4H | AID 2012 | inhibition, % at 35 µM | 0.94% of 290,000 active | eIF4H fluorescence polarization binding assay | Q15056;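 also: calls also rest on retests at 20 µM and on dose response follow-up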
AI-2 QS modul – Vibrio harveyi AI-2 quorum sensing modulation; 0.4% of 300,000 active; Vibrio harveyi JMH597 AI-2 luminescence/OD600 ratio, 9 h; hits give low values; strain lacks LuxN and CqsS sensors; 0 = neutral-control median; activity change, % at 7.5 µM; in the data active = activity change below about -75%, passing the limit was not always enough; inconclusive = no clear call, values can overlap the other calls;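 also: luminescence divided by OD600 gain over 9 h not by final OD600 alone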
PABP polyA inh – blocks human PABP binding to poly(A) RNA; calls only at 35 µM; AID 2014; fluorescence polarization; 1% of 290,000 active; P11940;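 also: calls also rest on retests at 20 µM and on dose response follow-up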
Target sequence (P11940 whole entry, looked up): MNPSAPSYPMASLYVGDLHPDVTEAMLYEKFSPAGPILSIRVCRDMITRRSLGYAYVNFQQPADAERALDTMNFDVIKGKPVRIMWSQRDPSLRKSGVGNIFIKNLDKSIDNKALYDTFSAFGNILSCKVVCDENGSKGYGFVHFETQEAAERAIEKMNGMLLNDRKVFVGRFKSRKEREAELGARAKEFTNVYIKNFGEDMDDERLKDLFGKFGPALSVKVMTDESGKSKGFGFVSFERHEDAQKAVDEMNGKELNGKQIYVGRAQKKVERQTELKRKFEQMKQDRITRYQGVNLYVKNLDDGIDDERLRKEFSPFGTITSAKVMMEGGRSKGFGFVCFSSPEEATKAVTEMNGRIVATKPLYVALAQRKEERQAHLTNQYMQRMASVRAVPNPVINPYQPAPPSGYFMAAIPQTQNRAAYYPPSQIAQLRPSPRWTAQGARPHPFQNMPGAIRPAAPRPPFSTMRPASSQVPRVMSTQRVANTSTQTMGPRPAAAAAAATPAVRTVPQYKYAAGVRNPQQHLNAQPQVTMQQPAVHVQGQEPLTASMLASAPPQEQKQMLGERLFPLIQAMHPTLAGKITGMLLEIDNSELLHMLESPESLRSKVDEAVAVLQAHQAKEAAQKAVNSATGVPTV
PABP1 MLLE inh – inhibitors of microRNA-mediated deadenylation, human PABP1 MLLE binding. GST-MLLE / FITC-PAM2 fluorescence polarization. inhibition, % at 20 µM. 0.36% of 360,000 active; in the data active = inhibition above about 35%, passing the limit was not always enough;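 also: plate controls were DMSO wells with GST-MLLE for no effect and wells lacking GST-MLLE protein for full effect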
Starred values were filed as active, the others as inactive; i = inactive; ? = inconclusive; · = no result shown; + = active, no number. Hits are enriched below; roughly 2.6% of the tested compounds scored in any of these assays. Unless noted, no rule for the calls is given here.

SMILES	ABCB6 inh 2	PHOSPHO1 block	eIF4H FP inh	AI-2 QS modul	PABP polyA inh	PABP1 MLLE inh
Cc1cc(C(O)c2ncc(-c3ccccc3)[nH]2)ccc1F (stereo not given)	104	·	·	·	·	0
Cc1c(CN2CCC(n3nccc3NC(=O)C3CCOC3)CC2)[nH]c2ccccc12 (stereo not given)	91	66*	-8	34	i	5
CN(C)c1ccc(C(=S)N2CCCCCC2)cc1	101	40	-15	1	i	-8
O=C(COc1ncnc2ccccc12)Nc1cccc(S(=O)(=O)N2CCOCC2)c1	99	9	-7	-25	i	-17
Cc1c(NC(=S)N/C(=N/S(=O)(=O)c2ccc(Cl)cc2)c2ccccc2)c(=O)n(-c2ccccc2)n1C	91	83*	-4	33	i	20
COc1ccc(NC(=O)/C(Cl)=C(/Cl)S(=O)(=O)Cc2ccccc2)cn1	60*	8	-7	27	i	-13
COc1ccc(CC(=O)NCc2nc(-c3ccccc3)no2)cc1	102	44	1	-77*	i	-3
COc1ccccc1-c1cnc(C(O)c2cc(C)ccc2C)[nH]1 (stereo not given)	100	·	·	·	·	-10
CCOC(=O)CC(=O)CSc1ccc2nnc(-c3ccc(C)cc3)n2n1	190	68*	-5	26	i	12
COc1cccc(-c2cnc(C(O)c3ccc(Cl)cc3)[nH]2)c1 (stereo not given)	88	·	·	·	·	2
O=C(NC(=S)Nc1cccc(Cl)c1N1CCOCC1)c1cccs1	86	-45	-10	24	i	42*
CCc1nc2c(OCc3ccc(Cl)cc3Cl)cccn2c1N(C)C(C)=O	92	·	·	·	·	4
COc1cccc(CNc2nc3cc(C(C)=C(C)C)sc3c(=O)n2C)c1	96	·	·	·	·	6
O=C(Cc1cccs1)NNC(=S)NCc1ccc(Cl)cc1	106	100*	14	-3	i	-43
CCOc1ccc2[nH]c(=O)c(C(c3nnnn3Cc3ccco3)N3CCN(C)CC3)cc2c1 (stereo not given)	99	17	39	7	i	-14
Cc1cc(C)nc(Sc2nc(Cl)nc(N(c3ccccc3)c3ccccc3)n2)n1	93	83*	-3	3	i	38
Cc1cc(NC(=O)CSc2nnc(-c3ccc([N+](=O)[O-])cc3)o2)no1	96	68*	0	18	i	-10
O=C(COC(=O)/C=C/c1ccco1)Nc1ccccc1	98	-23	-2	14	i	-10
COc1ccc(OC)c(Nc2nc(-c3sc(NC(=O)CC(C)C)nc3C)cs2)c1	103	65*	1	54	i	11
O=C1CC(Sc2ncccn2)C(=O)N1c1ccccc1 (stereo not given)	87	22	60	8	i	17
COc1ccc(OC)c(Nc2nc(-c3sc(NC(=O)C(C)(C)C)nc3C)cs2)c1	101	57	6	8	i	3
COc1cccc(-c2nc(CN3CCN(C(=O)c4ccco4)CC3)c(C)o2)c1OC	95	·	·	·	·	7
CC(C)c1ccc([C@@H]2O[C@H](C)CC3=C2C(=O)OC(C)(C)O3)cc1	100	·	·	·	·	·
CC(C)C[C@H]1CN(CCCC[C@@H]2CNC(=O)C(=O)N2Cc2ccccc2)C(=O)C(=O)N1CCc1ccccc1	100	·	·	·	·	·
CCOC(=O)CSc1nnc(SCCN2C(=O)c3ccccc3C2=O)s1	93	73*	-2	38	i	-81
SMILES	ABCB6 inh 2	PHOSPHO1 block	eIF4H FP inh	AI-2 QS modul	PABP polyA inh	PABP1 MLLE inh
COc1ccnc(CN(C)C(=O)C2CCC(=O)N(CCN(C)C)C2)c1 (stereo not given)	96	50	54*	-2	i	-8
CCOc1ccc(N=C/C=C/c2ccccc2)c(O)c1	135	30	?	32	+	-8
COc1cccc(C(=O)Oc2ccc(/C=N/Nc3ccc(C(=O)O)cc3)cc2OC)c1	89	5	-2	41	i	2
COc1ccccc1NC(=O)CSc1nnc(-c2ccc(NC(C)=O)cc2)n1C	94	106*	0	91	i	-101
CC(=O)c1ccc2c(c1)N(Cc1ccccc1)C(=O)C(C)S2 (stereo not given)	93	·	·	·	·	-7
CCOC(=O)c1c(-c2ccc(C)o2)csc1N	·	69*	52*	15	+	26
Brc1ccccc1-c1nnc2sc(-c3ccc4c(c3)OCCO4)nn12	104	0	12	12	i	-20
Cc1cccc(C)c1-n1nnnc1C1c2ccccc2C(=O)N1CCOc1ccccc1 (stereo not given)	99	·	·	·	·	·
Cc1ccn(Cc2n[nH]c(=S)n2Cc2ccccc2)n1	98	78*	-4	20	i	-8
